Publication PMC10812921, “Transcriptional Coactivator BOB1 (OBF1, OCA-B) Modulates the Specificity of DNA Recognition by the POU-Domain Factors OCT1 and OCT2 in a Monomeric Configuration”

Legend:
[1] = molecular target: POU1 (OCT1 POU domain) (human, UniProt P14859 260-458); experiment: EMSA-SELEX-seq; no BOB1; 20 mM Tris-HCl pH 7.6, 140 mM NaCl, 10% glycerol, 0.5 mM EDTA, 0.05% Triton X-100, 0.1 mg/mL BSA, 0.1 mg/mL poly(dI-dC), 5 mM DTT, room temperature, 20 min; high values mean tight binding; details: protein: recombinant; dsDNA, one strand shown
Outline: (§1)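 After expression in E. coli BL21, tagged POU-domain proteins were purified under denaturing conditions and then renatured. Each binding reaction held 30 ng protein and 300 ng of a PCR-amplified double-stranded random 35-nt library in 20 μL Tris–HCl pH 7.6 binding buffer, with or without 28 ng coactivator protein, for 20 min at RT. Bands holding complexes were cut from native 6% PAGE, eluted and PCR-amplified across four rounds, and the output was Illumina-sequenced. The value given for binding preference is the share, in percent, of sequenced 8-mers fitting a motif pattern.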

[2] = molecular target: T1, POU2 (OCT2 POU domain) (human, UniProt P09086 175-386); experiment: as above; details: protein: recombinant; dsDNA, one strand shown
T1 sequence: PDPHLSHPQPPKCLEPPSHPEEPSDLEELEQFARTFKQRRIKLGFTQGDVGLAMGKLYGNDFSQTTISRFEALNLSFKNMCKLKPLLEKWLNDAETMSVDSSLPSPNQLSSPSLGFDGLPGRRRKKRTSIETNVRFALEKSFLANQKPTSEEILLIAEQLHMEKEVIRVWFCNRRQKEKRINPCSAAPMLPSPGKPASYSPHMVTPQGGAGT
Outline: as §1

[3] = molecular target: POU1 (OCT1 POU domain);BOB1 (OBF1, OCA-B) (human;human, UniProt P14859;Q16633 260-458;1-256, |); experiment: EMSA-SELEX-seq; with BOB1 (ternary complex band); 20 mM Tris-HCl pH 7.6, 140 mM NaCl, 10% glycerol, 0.5 mM EDTA, 0.05% Triton X-100, 0.1 mg/mL BSA, 0.1 mg/mL poly(dI-dC), 5 mM DTT, room temperature, 20 min; high values mean tight binding; details: protein: recombinant;recombinant; copies: 1;1; dsDNA, one strand shown
Outline: as §1

[4] = molecular target: T2, POU2 (OCT2 POU domain);BOB1 (OBF1, OCA-B) (human;human, UniProt P09086;Q16633 175-386;1-256, |); experiment: as above; details: protein: recombinant;recombinant; copies: 1;1; dsDNA, one strand shown
T2 sequence 1: T1 sequence
T2 sequence 2: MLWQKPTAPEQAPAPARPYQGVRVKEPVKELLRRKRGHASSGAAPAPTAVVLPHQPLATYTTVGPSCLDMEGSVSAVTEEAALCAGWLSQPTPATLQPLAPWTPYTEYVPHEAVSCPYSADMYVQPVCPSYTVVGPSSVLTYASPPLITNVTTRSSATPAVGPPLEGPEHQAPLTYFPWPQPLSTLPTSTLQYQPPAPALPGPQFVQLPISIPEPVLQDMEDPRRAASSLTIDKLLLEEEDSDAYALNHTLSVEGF
Outline: as §1

POU1 (OCT1 POU domain), sequence (P14859 260-458): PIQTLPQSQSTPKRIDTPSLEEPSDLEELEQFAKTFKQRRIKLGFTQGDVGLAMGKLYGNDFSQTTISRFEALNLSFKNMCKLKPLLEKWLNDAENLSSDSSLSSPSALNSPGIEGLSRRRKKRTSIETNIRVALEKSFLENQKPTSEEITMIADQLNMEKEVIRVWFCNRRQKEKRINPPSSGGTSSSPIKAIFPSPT

| Sequence | binding signal [1] | binding signal [2] | binding signal [3] | binding signal [4] |
| --- | --- | --- | --- | --- |
| AGTATAAT | 0.192 % of ANNNNAAN 8-mers | 0.289 % of ANNNNAAN 8-mers | 0.0866 % of ANNNNAAN 8-mers | 0.121 % of ANNNNAAN 8-mers |
| ACAAAAAG | 0.0549 % of ANNNNAAN 8-mers | 0.0489 % of ANNNNAAN 8-mers | 0.0683 % of ANNNNAAN 8-mers | 0.0429 % of ANNNNAAN 8-mers |
| ACATTAAG | 0.095 % of ANNNNAAN 8-mers | 0.0875 % of ANNNNAAN 8-mers | 0.0539 % of ANNNNAAN 8-mers | 0.0487 % of ANNNNAAN 8-mers |
| ATCATAAG | 0.0496 % of ANNNNAAN 8-mers | 0.0581 % of ANNNNAAN 8-mers | 0.0379 % of ANNNNAAN 8-mers | 0.0421 % of ANNNNAAN 8-mers |
| ATGAAAAG | 0.135 % of ANNNNAAN 8-mers | 0.106 % of ANNNNAAN 8-mers | 0.175 % of ANNNNAAN 8-mers | 0.0867 % of ANNNNAAN 8-mers |
| AGCTGAAT | 0.0561 % of ANNNNAAN 8-mers | 0.0725 % of ANNNNAAN 8-mers | 0.0492 % of ANNNNAAN 8-mers | 0.0471 % of ANNNNAAN 8-mers |
| ATCCCAAA | 0.0263 % of ANNNNAAN 8-mers | 0.0253 % of ANNNNAAN 8-mers | 0.0343 % of ANNNNAAN 8-mers | 0.0297 % of ANNNNAAN 8-mers |
| AATGTAAT | 0.169 % of ANNNNAAN 8-mers | 0.181 % of ANNNNAAN 8-mers | 0.109 % of ANNNNAAN 8-mers | 0.137 % of ANNNNAAN 8-mers |
| AAAGCAAC | 0.0256 % of ANNNNAAN 8-mers | 0.0259 % of ANNNNAAN 8-mers | 0.0281 % of ANNNNAAN 8-mers | 0.0272 % of ANNNNAAN 8-mers |
| ACGTAAAA | 0.0648 % of ANNNNAAN 8-mers | 0.0529 % of ANNNNAAN 8-mers | 0.0823 % of ANNNNAAN 8-mers | 0.0537 % of ANNNNAAN 8-mers |
| AATATAAC | 0.05 % of ANNNNAAN 8-mers | 0.0817 % of ANNNNAAN 8-mers | 0.0589 % of ANNNNAAN 8-mers | 0.0578 % of ANNNNAAN 8-mers |
| AACTTAAT | 0.0995 % of ANNNNAAN 8-mers | 0.117 % of ANNNNAAN 8-mers | 0.0613 % of ANNNNAAN 8-mers | 0.0677 % of ANNNNAAN 8-mers |
| ATTGAAAG | 0.0603 % of ANNNNAAN 8-mers | 0.0604 % of ANNNNAAN 8-mers | 0.0632 % of ANNNNAAN 8-mers | 0.0611 % of ANNNNAAN 8-mers |
| AATACAAA | 0.134 % of ANNNNAAN 8-mers | 0.108 % of ANNNNAAN 8-mers | 0.148 % of ANNNNAAN 8-mers | 0.121 % of ANNNNAAN 8-mers |
| ACGAGAAG | 0.0217 % of ANNNNAAN 8-mers | 0.0288 % of ANNNNAAN 8-mers | 0.0269 % of ANNNNAAN 8-mers | 0.0347 % of ANNNNAAN 8-mers |
| ATCTTAAA | 0.0648 % of ANNNNAAN 8-mers | 0.0552 % of ANNNNAAN 8-mers | 0.0515 % of ANNNNAAN 8-mers | 0.0636 % of ANNNNAAN 8-mers |

| Sequence | binding signal [1] | binding signal [2] | binding signal [3] | binding signal [4] |
| --- | --- | --- | --- | --- |
| AAATCAAA | 0.133 % of ANNNNAAN 8-mers | 0.117 % of ANNNNAAN 8-mers | 0.194 % of ANNNNAAN 8-mers | 0.136 % of ANNNNAAN 8-mers |
| AAAGTAAC | 0.0439 % of ANNNNAAN 8-mers | 0.0437 % of ANNNNAAN 8-mers | 0.0605 % of ANNNNAAN 8-mers | 0.0537 % of ANNNNAAN 8-mers |
| ACTTTAAT | 0.0824 % of ANNNNAAN 8-mers | 0.103 % of ANNNNAAN 8-mers | 0.0558 % of ANNNNAAN 8-mers | 0.066 % of ANNNNAAN 8-mers |
| ATGTCAAT | 0.0828 % of ANNNNAAN 8-mers | 0.0869 % of ANNNNAAN 8-mers | 0.0722 % of ANNNNAAN 8-mers | 0.0743 % of ANNNNAAN 8-mers |
| ATTTCAAG | 0.0542 % of ANNNNAAN 8-mers | 0.0495 % of ANNNNAAN 8-mers | 0.055 % of ANNNNAAN 8-mers | 0.0561 % of ANNNNAAN 8-mers |
| ATGAGAAT | 0.101 % of ANNNNAAN 8-mers | 0.134 % of ANNNNAAN 8-mers | 0.0784 % of ANNNNAAN 8-mers | 0.106 % of ANNNNAAN 8-mers |
| ATCCAAAA | 0.0591 % of ANNNNAAN 8-mers | 0.0414 % of ANNNNAAN 8-mers | 0.0722 % of ANNNNAAN 8-mers | 0.0446 % of ANNNNAAN 8-mers |
| AGACAAAT | 0.114 % of ANNNNAAN 8-mers | 0.0748 % of ANNNNAAN 8-mers | 0.187 % of ANNNNAAN 8-mers | 0.105 % of ANNNNAAN 8-mers |
| ATAACAAG | 0.0458 % of ANNNNAAN 8-mers | 0.0621 % of ANNNNAAN 8-mers | 0.0355 % of ANNNNAAN 8-mers | 0.0462 % of ANNNNAAN 8-mers |
| AGTCAAAG | 0.116 % of ANNNNAAN 8-mers | 0.0748 % of ANNNNAAN 8-mers | 0.187 % of ANNNNAAN 8-mers | 0.0966 % of ANNNNAAN 8-mers |
| AGACTAAA | 0.0374 % of ANNNNAAN 8-mers | 0.0443 % of ANNNNAAN 8-mers | 0.0297 % of ANNNNAAN 8-mers | 0.0289 % of ANNNNAAN 8-mers |
| ACAGGAAT | 0.0622 % of ANNNNAAN 8-mers | 0.0685 % of ANNNNAAN 8-mers | 0.0476 % of ANNNNAAN 8-mers | 0.0702 % of ANNNNAAN 8-mers |
| ATGCTAAC | 0.0671 % of ANNNNAAN 8-mers | 0.0949 % of ANNNNAAN 8-mers | 0.0347 % of ANNNNAAN 8-mers | 0.0495 % of ANNNNAAN 8-mers |
| ACGCTAAC | 0.0118 % of ANNNNAAN 8-mers | 0.0121 % of ANNNNAAN 8-mers | 0.0133 % of ANNNNAAN 8-mers | 0.0157 % of ANNNNAAN 8-mers |
| AAACTAAT | 0.104 % of ANNNNAAN 8-mers | 0.129 % of ANNNNAAN 8-mers | 0.0808 % of ANNNNAAN 8-mers | 0.0925 % of ANNNNAAN 8-mers |
